# Experimental data taken from PubChem BioAssay (Tox21).
# Results filed as inconclusive are left out. Values without a mark were called inactive. Activity calls are given as the source filed them. Calls follow the shape of the dose curve; as a rule, active = well fitted activation curve with a large enough effect in the repeat runs; inconclusive = weak or mixed curves; inactive = no such curve, though single readings can be large or run the other way.
# Biological target: Aryl hydrocarbon receptor (Homo sapiens) (UniProt P35869)
# Experiment: qHTS assay to identify small molecule that activate the aryl hydrocarbon receptor (AhR) signaling pathway (AID 743085); also: nearly all actives have a fitted effect of over 15% in size;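 as to activation: HG2L7.5c1 human HepG2 liver cells with stably integrated DRE-driven firefly reporter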
# Conditions: HepG2 AhR-luc (HG2L7.5c1), luciferase, 24 h; series mostly up to 70.3 µM; activation: at the top concentration
# Summary of the method: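 Cell line HG2L7.5c1 (human hepatoma, 20× DRE-luc). Plated, 5 h 37C, compound/DMSO added, 24 h 37C. CellTiter-Fluor 30 min 37C → fluorescence; then ONE-Glo 30 min RT → luminescence.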
# % is scaled to controls: 0 for no effect and ±100 for the full control effect; potency is read from the fitted curve at half-maximal effect.
# Sequence of Aryl hydrocarbon receptor (Homo sapiens) (P35869 whole entry, looked up): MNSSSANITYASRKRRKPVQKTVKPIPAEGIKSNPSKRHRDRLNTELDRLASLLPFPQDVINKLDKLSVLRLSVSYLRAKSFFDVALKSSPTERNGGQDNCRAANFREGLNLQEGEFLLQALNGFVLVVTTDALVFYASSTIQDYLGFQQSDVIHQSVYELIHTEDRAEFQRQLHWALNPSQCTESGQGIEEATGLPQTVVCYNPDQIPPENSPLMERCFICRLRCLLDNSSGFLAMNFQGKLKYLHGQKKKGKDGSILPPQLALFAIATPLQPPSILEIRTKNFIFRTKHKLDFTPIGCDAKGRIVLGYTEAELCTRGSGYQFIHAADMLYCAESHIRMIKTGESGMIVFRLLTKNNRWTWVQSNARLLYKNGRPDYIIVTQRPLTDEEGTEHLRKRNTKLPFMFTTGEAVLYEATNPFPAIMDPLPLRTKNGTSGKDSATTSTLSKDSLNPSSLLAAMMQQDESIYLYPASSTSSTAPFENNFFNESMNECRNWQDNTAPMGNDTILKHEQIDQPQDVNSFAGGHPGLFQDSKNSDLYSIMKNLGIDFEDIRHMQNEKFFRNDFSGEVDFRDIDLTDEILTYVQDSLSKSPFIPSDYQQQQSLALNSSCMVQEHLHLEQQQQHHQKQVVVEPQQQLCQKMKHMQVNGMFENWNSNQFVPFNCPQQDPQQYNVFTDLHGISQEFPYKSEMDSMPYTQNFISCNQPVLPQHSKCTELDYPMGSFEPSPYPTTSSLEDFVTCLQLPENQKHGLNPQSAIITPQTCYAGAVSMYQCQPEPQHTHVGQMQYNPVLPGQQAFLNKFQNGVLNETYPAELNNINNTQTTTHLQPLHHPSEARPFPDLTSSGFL
SMILES,Potency,activation
COc1cc(/C=C/C(=O)O[C@H]2CC[C@]34C[C@]35CC[C@]3(C)[C@@H]([C@H](C)CCC=C(C)C)CC[C@@]3(C)[C@@H]5CC[C@H]4C2(C)C)ccc1O,inactive,–
CCCCCCCCCCCCCCCC(=O)OC[C@H](O)[C@H]1OC(=O)C(O)=C1O,inactive,–
Cc1c(C)c2c(c(C)c1O)CCC(C)(COc1ccc(CC3SC(=O)NC3=O)cc1)O2 (stereo unspecified),inactive,–
COC(=O)C1=C(C)NC(C)=C(C(=O)OCC(C)C)C1c1ccccc1[N+](=O)[O-] (stereo unspecified),9.44 µM (active),–
O=[N+]([O-])c1ccccc1Nc1ccccc1,–,-0.278%
CN(C)c1ccc(SC#N)cc1,–,5.78%
CCCC1O[C@@H]2C[C@H]3[C@@H]4CCC5=CC(=O)C=C[C@]5(C)[C@H]4[C@@H](O)C[C@]3(C)[C@]2(C(=O)CO)O1 (stereo partly specified),inactive,–
CCc1cc(Cc2cc(CC)c(N)c(CC)c2)cc(CC)c1N,2.73 µM (active),–
CCCCCCCCCCC=O,–,-1.27% [at 95 µM]
C1CCCC1,–,-2.31%
CC(C)CCCCCCCCCCCCCCC(=O)O,–,4.29%
Oc1ccc(Cl)cc1Sc1cc(Cl)ccc1O,inactive,–
NC(=NCCCCCCN=C(N)/N=C(\N)Nc1ccc(Cl)cc1)/N=C(\N)Nc1ccc(Cl)cc1,inactive,–
CC1=NC(C)OC1C (stereo unspecified),–,3.84%
C=C(C)C(=O)OCC[N+](C)(C)C,–,-2.56%
CCCCCOC(=O)CCCC,–,-0.0077%
CCOC(=O)c1nc(C(Cl)(Cl)Cl)n(-c2ccc(Cl)cc2Cl)n1,–,2.92%
CCC(C)(C)C1CCCCC1OC(C)=O (stereo unspecified),–,2.75%

SMILES,Potency,activation
Clc1ccc2nsnc2c1NC1=NCCN1,–,1.17%
C[C@@H]1C[C@H]2[C@@H]3CCC4=CC(=O)C=C[C@]4(C)[C@@]3(Cl)[C@@H](O)C[C@]2(C)[C@@]1(OC(=O)c1ccco1)C(=O)CCl,–,5.71% [at 32.5 µM]
CC(=O)OCC(C)OC(C)=O (stereo unspecified),–,-0.0176%
CCCCCCCCS(=O)C(C)Cc1ccc2c(c1)OCO2 (stereo unspecified),27.8 µM (active),–
CCCCCCC[N+](CC)(CC)CCCCc1ccc(Cl)cc1,–,3.04% [at 32.5 µM]
O=C1CCCCCN1SSN1CCCCCC1=O,–,-0.095%
Cc1cccc(S(=O)(=O)O)c1C,–,-0.947%
COc1c(C)c2c(c(O)c1C/C=C(\C)CCC(=O)O)C(=O)OC2,–,4.1% [at 32.5 µM]
CSc1ccc(C(=O)c2[nH]c(=O)[nH]c2C)cc1,–,3.73%
CCN(C(=O)N(CC)c1ccccc1)c1ccccc1,–,-0.197%
ON=C1CCCC1,–,6.5% [at 95 µM]
On1ccccc1=S,–,-0.708%
Cc1ccc(O)c(C(C)(C)C)c1,inactive,–
O=C1c2ccccc2Cc2ccccc21,–,0.392% [at 95 µM]
C[C@H]1[C@H]2CC[C@H]3[C@@H]4CC=C5C[C@@H](N(C)C)CC[C@]5(C)[C@H]4CC[C@]23CN1C,–,-1.5%
CCN1/C(=C/C=C/c2sc3ccccc3[n+]2CC)Sc2ccccc21,2.66 µM (active),–
O=C(OCC1CO1)C1CCCCC1C(=O)OCC1CO1 (stereo unspecified),–,4.13%
Fc1ccc(C(c2ccc(F)cc2)N2CCN(C/C=C/c3ccccc3)CC2)cc1,–,0.321%
